Rows were chosen to be rich in hits. Some 1.2% of all compounds tested hit in one or more screens of this group.
GLA inh pH 4.5: inhibitors of human alpha-galactosidase A at pH 4.5 | P06280 | purified enzyme, 4-MU-alpha-Gal fluorescence, pH 4.5 | activity change, negative = inhibition, % at 105 µM | 230,000 tested, under 10 active | AID 1467
Target sequence (P06280 whole entry, looked up): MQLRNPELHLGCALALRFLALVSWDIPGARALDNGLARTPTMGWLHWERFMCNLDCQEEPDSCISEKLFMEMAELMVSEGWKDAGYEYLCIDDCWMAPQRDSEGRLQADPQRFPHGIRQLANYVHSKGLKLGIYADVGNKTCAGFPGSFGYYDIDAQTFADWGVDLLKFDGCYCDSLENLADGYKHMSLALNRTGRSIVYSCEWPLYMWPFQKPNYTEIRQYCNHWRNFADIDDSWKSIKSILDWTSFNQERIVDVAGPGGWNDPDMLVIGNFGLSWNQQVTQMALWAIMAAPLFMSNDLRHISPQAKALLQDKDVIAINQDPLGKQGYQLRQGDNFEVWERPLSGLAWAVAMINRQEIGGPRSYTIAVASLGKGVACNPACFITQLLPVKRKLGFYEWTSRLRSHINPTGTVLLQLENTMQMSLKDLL
HttQ103 aggreg: mutant huntingtin aggregation inhibition; Potency, µM (titrated, usually from 46.1 µM), hits mostly inhibitors; PC12 HttQ103-GFP aggregates, Acumen cytometry, 40 h; 220,000 tested, 1.1% active; also: nearly all actives have a fitted effect of over 60% in size
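Inducible Q103 Huntingtin exon 1–GFP PC12 line, 1500 cells/well in phenol red free DMEM with 5% equine and 5% calf serum. Tebufenozide 100 nM induced expression; compounds titrated; aggregates quantified by cytometry.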
HTT cytoprotect: protects HTT-Q103 PC12 cells, measured by ATP. PC12 HTT-Q103 induced, cytoprotection, ATP luminescence, 40 h. Potency, µM (doses to about 56.4 µM), actives largely listed as activators. 230,000 tested, 0.14% active; also: nearly all actives have a fitted effect of over 45% in size
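Huntington model: PC12 line, ecdysone-inducible HTTQ103 exon1–GFP, tebufenozide 100 nM. Test articles in a dose series. Endpoint luminescence from cellular ATP.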
aGal spleen mod: inhibits or activates alpha-galactosidase in human spleen homogenate. human spleen homogenate, 4MU-alpha-Gal fluorescence, 40 min. Potency, µM (top dose mostly 80 µM), usual class: inhibitors. 240,000 tested, 0.008% active. P06280
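Fluorogenic readout (Ex 365/Em 440 nm) of 4-methylumbelliferone released from 1 mM 4-MU-alpha-galactoside by spleen homogenate, 40 min at 37C, pH 5.0. Data normalized to no-enzyme and enzyme controls; Hill-equation AC50 from compound titrations.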
Of the large screens only hits and unclear results are named; the others gave an inactive call; ! = not confirmed by another sample. Calls follow the shape of the dose curve; as a rule, active = well fitted curve in the direction sought with a large enough effect; inconclusive = small, poorly fitted or top-dose-only effect, or another doubt; inactive = no such curve, though single readings can be large; an effect the other way counts as inactive or inconclusive.

Cc1ccc2[nH]c(=O)c(CN(CCc3ccccc3)C(c3nnnn3Cc3ccco3)C(C)C)cc2c1 (configuration not stated)	none
Nc1ncnc2c1ncn2[C@@H]1O[C@H](COP(=O)(O)OP(=O)(O)OP(=O)(O)OP(=O)(O)OC[C@@H]2O[C@H](n3cnc4c(N)ncnc43)[C@@H](O)[C@@H]2O)[C@H](O)[C@H]1O	none (no result: HttQ103 aggreg, HTT cytoprotect)
CC(C)(C)OC(=O)NCCCCC1=CC2=CC(=O)C(C)(OC(=O)C3CCCC3)C(=O)C2=CO1 (configuration not stated)	HTT cytoprotect inconclusive (no result: HttQ103 aggreg)
O=C(COc1nsnc1N1CCOCC1)N/N=C/c1ccccc1O	HttQ103 aggreg 14.1µM (no result: HTT cytoprotect)
COc1ccco1	none (no result: GLA inh pH 4.5, HttQ103 aggreg, HTT cytoprotect)
CCN(CC)c1ccc2cc(-c3nc4ccccc4[nH]3)c(=O)oc2c1	HttQ103 aggreg 0.32µM
COc1cc(OC)cc(-c2nnc3n2N=C(c2cc(OC)ccc2OC)CS3)c1	none (no result: GLA inh pH 4.5, HttQ103 aggreg, HTT cytoprotect)
Cc1nc(-c2ccccc2)c(-c2ccncc2)o1	none (no result: GLA inh pH 4.5, HttQ103 aggreg, HTT cytoprotect)
O=C(O)/C=C/C(=O)c1ccc2c(c1)NC(=O)CO2	HTT cytoprotect 0.2µM
COc1ccc(C(=O)/C=C2\Sc3ccccc3N2C)cc1	none
C/C(CCC(=O)OC[C@@H]1O[C@H](C#Cc2ccccc2)C=C[C@@H]1Oc1ccc(C)cc1)=N/OC[C@@H](C)[C@H](OCc1ccccc1)C(C)C	none (no result: GLA inh pH 4.5, HttQ103 aggreg)
C=C1CCN(C(Cc2ccccc2)C(=O)NCc2ccc(Cl)c(Cl)c2)S(=O)(=O)c2ccccc21 (configuration not stated)	none (no result: GLA inh pH 4.5, HttQ103 aggreg, HTT cytoprotect)
O=C(CN1CCCCC1)N1CCCc2c1c(=O)oc1ccc(OCc3ccccc3)cc21	HttQ103 aggreg inconclusive, HTT cytoprotect 3.2µM
COc1ccccc1N1CCN(Cc2cc(Br)c(O)c3ncccc23)CC1	HttQ103 aggreg 10µM
CCc1cc2c(=O)c(-c3cscn3)coc2c(CN(C)C)c1O	HttQ103 aggreg 11µM
COCC(=O)O[C@]1(CCN(C)CCCc2nc3ccccc3[nH]2)CCc2cc(F)ccc2[C@@H]1C(C)C	HttQ103 aggreg 7.9µM!
Cc1c(NS(=O)(=O)c2ccc3c(c2)OCCO3)cccc1-c1nc2cccnc2s1	HttQ103 aggreg 8.9µM
Cc1cccc(-n2nc3c([n+]2[O-])CCc2nonc2-3)c1C	none (no result: HTT cytoprotect)
CC(C)C(=O)NC(c1cccs1)c1cc([N+](=O)[O-])c2cccnc2c1O (configuration not stated)	GLA inh pH 4.5 inconclusive, HttQ103 aggreg 2µM
O=Nc1c(-c2c(O)[nH]c3ccccc23)[nH]c2ccccc12	HTT cytoprotect 1.26µM! (no result: HttQ103 aggreg)
CCNc1ncc2nc(-c3ccccc3)c(=O)n(Cc3cccs3)c2n1	none (no result: GLA inh pH 4.5, HttQ103 aggreg)
O=C(CCCc1cccs1)Nc1nc2c(s1)CCCC2	HttQ103 aggreg 0.028µM (no result: HTT cytoprotect)
CCC(Oc1ccccc1)C(=O)Nc1nnc(C(F)(F)F)s1 (configuration not stated)	HttQ103 aggreg 25µM
C[C@@]12CCC(=O)C=C1CC[C@H]1[C@@H]2[C@@H](O)C[C@]2(C)[C@@H]1CC[C@@]2(O)C(=O)CO	none (no result: GLA inh pH 4.5, HttQ103 aggreg, aGal spleen mod)
CN(C)c1cc(-c2cccc(NS(C)(=O)=O)c2)ncn1	none (no result: GLA inh pH 4.5, HttQ103 aggreg)
O=S(=O)(c1ccccc1)n1ccc2ccccc21	HttQ103 aggreg 11µM
C=C[C@](C)(O)CCC1C(=C)CC(OC(C)=O)C2C(C)(C)CCCC12C (some centres not stated)	none (no result: HttQ103 aggreg, HTT cytoprotect)
CC(=O)[C@]1(O)Cc2c(O)c3c(c(O)c2[C@@H](O[C@H]2C[C@H](N)[C@H](O)[C@H](C)O2)C1)C(=O)c1c(O)cccc1C3=O	HttQ103 aggreg 0.63µM
O=C1C2=CC[C@@H]3C(=O)N(c4ccc(F)cc4F)C(=O)[C@H]3[C@H]2[C@H](O)[C@H]2O[C@H]12	HTT cytoprotect 3.2µM (no result: GLA inh pH 4.5, HttQ103 aggreg)
CCN(CC)S(=O)(=O)c1cccc(-c2n[nH]c(=S)n2/N=C/c2ccc(OC)cc2)c1	none
CCN(CC)CCOC(=O)c1cccnc1	none (no result: GLA inh pH 4.5, aGal spleen mod)
CCN(CC)c1ccc2cc(-c3nc(-c4ccc(OC)cc4)cs3)c(=O)oc2c1	HttQ103 aggreg 2.8µM
Cc1ccc(-c2nc(NC(=O)c3nn(C)cc3[N+](=O)[O-])sc2C)cc1C	HttQ103 aggreg 7.9µM
COc1ccccc1OC(C)C(=O)Nc1nc(-c2ccc(S(=O)(=O)N3CCOCC3)cc2)cs1 (configuration not stated)	none
COc1cc(-c2ccc(N=Nc3ccc4c(S(=O)(=O)O)cc(S(=O)(=O)O)c(N)c4c3O)c(OC)c2)ccc1N=Nc1ccc2c(S(=O)(=O)O)cc(S(=O)(=O)O)c(N)c2c1O	none (no result: HttQ103 aggreg)
O=C(Nc1cccnc1)Nc1ccc(Br)cc1Cl	HttQ103 aggreg inconclusive
CCc1nc(Nc2ccc(N3CCN(C(C)=O)CC3)cc2)c2oc3ccccc3c2n1	HttQ103 aggreg inconclusive
CCOC(=O)Cn1cnc2c(cnn2-c2ccc(Cl)cc2)c1=O	HttQ103 aggreg 15.8µM
O=C(Nc1cccnc1)Nc1ccccc1Cl	HTT cytoprotect 0.794µM (no result: HttQ103 aggreg)
C[C@@H](O)[C@@H]1C(=O)N2C(C(=O)O)=C([C@H]3CCCO3)S[C@H]12	none (no result: GLA inh pH 4.5, aGal spleen mod)
CCOC(=O)N1C(COCc2ccccc2)C=CCS1(=O)=O (configuration not stated)	none (no result: GLA inh pH 4.5, HttQ103 aggreg, HTT cytoprotect)
CO[C@]1(C)C[C@H]2O[C@]1(C)n1c3ccccc3c3c4c(c5c6ccccc6n2c5c31)C(=O)N(C)C4	none (no result: GLA inh pH 4.5, HttQ103 aggreg, HTT cytoprotect)
COc1cc(C(=O)Oc2ccccc2/C=N/NC(=O)c2ccc(Cl)cc2Cl)cc(OC)c1OC	HttQ103 aggreg 6.31µM
CCCCC/C=C\C/C=C\CCCCCCCC(=O)NCC(=O)O	none (no result: HttQ103 aggreg)
CN1C(=O)C2(OCC(COc3ccc(Cl)cc3)O2)c2ccccc21 (configuration not stated)	HttQ103 aggreg 1µM
CCN(CC)c1nc2ccccc2c(N)c1-c1ccccc1	HttQ103 aggreg 11µM
Oc1cc(CN2COc3ccccc32)c(O)cc1CNC1CCCCC1	none (no result: GLA inh pH 4.5, HttQ103 aggreg, aGal spleen mod)
O=C(CN1CCN(Cc2ccccc2)CC1)N1CCCc2c1c(=O)oc1ccc(O)cc21	none (no result: GLA inh pH 4.5)
Cc1cccc(-n2ncc3c(NCc4cccs4)ncnc32)c1	HttQ103 aggreg 11µM
CC[C@H](C)[C@H](NC(=O)[C@H](CC(=O)O)NC(=O)[C@H](CC(C)C)NC(=O)[C@H](Cc1cnc[nH]1)NC(=O)[C@H](C)NC(=O)[C@H](Cc1ccccc1)NC(=O)[C@H](Cc1ccc(O)cc1)NC(=O)[C@@H](NC(=O)[C@H](C)NC(=O)[C@H](CCC(=O)O)NC(=O)[C@H](CCCCN)NC(=O)[C@H](CC(=O)O)NC(=O)[C@H](CCSC)NC(=O)[C@H](CC(C)C)NC(C)=O)C(C)C)C(=O)N[C@H](C(=O)N[C@@H](Cc1c[nH]c2ccccc12)C(=O)O)[C@@H](C)CC	none (no result: GLA inh pH 4.5, HttQ103 aggreg, HTT cytoprotect)
Cn1cnc([N+](=O)[O-])c1S(=O)(=O)c1cccc(Cl)c1	HttQ103 aggreg 5.6µM (no result: HTT cytoprotect)
CC1=CC(C)(C)N(C(=O)c2ccccc2)c2ccc(C)cc21	none
CC(=O)OCC(NC(=O)C(Cc1ccccc1)NC(=O)OC(C)(C)C)C1OC(n2cc(C)c(=O)[nH]c2=O)C(OC(C)=O)C1OC(C)=O (configuration not stated)	none (no result: GLA inh pH 4.5, HttQ103 aggreg, HTT cytoprotect)
Cc1ccc(NS(=O)(=O)c2ccc(C(=O)N3CCN(c4ccccn4)CC3)cc2)cc1	HttQ103 aggreg 11µM
Clc1ccc2c(NCc3ccco3)ncnc2c1	HttQ103 aggreg 14µM
Cc1cc(C)c(C(=O)COC(=O)c2cc([N+](=O)[O-])ccc2NCCO)cc1C	HttQ103 aggreg 0.0141µM (no result: HTT cytoprotect)
Cc1nnc(NC(=O)CSc2nnnn2Cc2ccccc2)s1	HttQ103 aggreg 0.35µM, HTT cytoprotect inconclusive
Cc1ccc(-n2nc3c(n2)/C(=N/O)CC/C3=N\O)cc1	none
CC1=NN(c2ccccc2)C(=O)/C1=C\c1ccc(Br)s1	HttQ103 aggreg 0.71µM
NC(C(=O)O)C(O)c1ccc(O)c(O)c1 (configuration not stated)	none (no result: GLA inh pH 4.5, aGal spleen mod)
OCc1ccc(O)c2ncccc12	HttQ103 aggreg 10µM

Screening results deposited in PubChem BioAssay by National Center for Advancing Translational Sciences (NCATS).
